Screening results: PubChem, several laboratories
CRFBP-R2 block – antagonists of CRF-BP/CRF-R2 complex, primary screen, cell-based, HEK293, calcium dye fluorescence, uHTS; AID 588475, 2011; 350,000 tested, 0.59% active; CRF-induced calcium fluorescence; inhibition, % at 11.8 µM;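 active = inhibition of the ligand-induced calcium signal above about 50% at the single tested concentration, limit read from the data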
Myeloid diff MLP – induction of myeloid progenitor differentiation, primary screen, cell-based, flow cytometry, MLPCN library; ER-HoxA9 myeloid progenitors, lysozyme-GFP differentiation; calls only at 10 µM; 360,000 tested, 1% active; AID 624256, 2012;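 active = normalized GFP-positive differentiation at or above the plate's own cutoff, the solvent-only control mean plus 3 SD; inconclusive = no clear call, values can overlap the other calls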;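 also: cells exposed to compound for four days before flow analysis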
NRP1-CendR mod – modulators of CendR peptide binding to NRP-1, primary screen, biochemical, fluorescence polarization, uHTS. inhibition, % at 25 µM. Neuropilin-1 (Homo sapiens), O14786. 360,000 tested, 0.85% active. FAM-RPARPAR peptide binding to NRP-1. AID 602438, 2012;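 active = inhibition or corrected inhibition above about 18%, plus a signal ratio from 0.5 to 1.5, limit read from the data, passing the limit was not always enough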
FAS TE block – FAS thioesterase domain inhibitors, primary screen, biochemical, fluorescence intensity, uHTS; Fatty acid synthase (Homo sapiens), P49327; recombinant FAS-TE, OMFH fluorogenic substrate, fluorescence endpoint; inhibition, % at 15 µM; 360,000 tested, 0.67% active; AID 602261, 2012;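 active = compounds whose normalised, plate-corrected inhibition of enzyme fluorescence in the single-dose primary screen is 50% or more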
NadD inh – inhibitors of S. aureus NadD, primary screen, biochemical, colorimetric, uHTS. Nicotinate-nucleotide adenylyltransferase NadD (Staphylococcus aureus N315). purified NadD enzyme, colorimetric absorbance read-out. inhibition, % at 20 µM. 360,000 tested, 0.78% active; in the data active = inhibition above about 26%
Myeloid diff – inducers of myeloid progenitor differentiation, confirmation, cell-based, GFP/Mac1 flow cytometry, cherry pick 01. shares compounds with Myeloid diff MLP. ER-HoxA9 myeloid progenitors, GFP/Mac1 double-positive flow. calls only. 2,300 tested, 2% active. AID 651706, 2012;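 active = share of green or green-and-red cells above 9 and 9% in run 1 or 4 and 3% in run 2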
GFP autofluor – flagged as fluorescent in myeloid differentiation counter-screen. shares compounds with Myeloid diff MLP. ER-HoxA9 myeloid progenitors, no estrogen, GFP autofluorescence flow cytometry; vehicle wells 0%, positive control 100%. fluorescence response, % (test concentration not listed). 2,300 tested, 7.4% active. AID 651707;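 active = over 5% cells positive for green fluorescent reporter, or over 2% positive for both it and APC stain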
A number is an active result; - = inactive; ? = inconclusive; . = no result shown; + = active, no number. Hits are enriched below; roughly 3.6% of the tested compounds scored in any of these assays.

SMILES | CRFBP-R2 block | Myeloid diff MLP | NRP1-CendR mod | FAS TE block | NadD inh | Myeloid diff | GFP autofluor
Cc1nn(C2CCS(=O)(=O)C2)c(C)c1CN(C)C(=O)c1ccccc1 (stereo not given) | - | - | - | - | - | . | .
CC(C)c1nnc(NC(=O)Cn2nc(-c3ccc4c(c3)OCCO4)ccc2=O)s1 | - | + | - | - | - | - | -
CCOc1ccccc1Nc1nc2ccc(C)cc2n2cnnc12 | - | + | - | - | - | + | -
O=C(NCC[C@@H]1CC[C@@H](NS(=O)(=O)c2ccccc2)[C@@H](CO)O1)c1cc(Cl)cc(Cl)c1 | . | - | - | . | . | . | .
Cc1ccc(NC(=O)c2ncn(CCCNCCCN(C)C)n2)cc1C | - | - | - | - | - | . | .
Clc1cccc(Nc2nc(N3CCOCC3)nc(N3CCOCC3)n2)c1 | - | - | - | - | - | - | -
CC1CCCCN1C(=O)c1ccc(C(=O)N2CCCCC2C)cc1 (stereo not given) | - | - | - | - | - | - | -
CC1=C(C(=O)N2CCOCC2)CC(CC(=O)NCC2CCCCC2)C(=O)N1CCC1=CCCCC1 (stereo not given) | - | - | - | - | - | . | .
O=C(NCC1CCCO1)C1CC(=O)N(c2cccc(Cl)c2)C1 (stereo not given) | - | - | - | - | - | . | .
O=C(CN1C(=O)c2ccccc2C1=O)NCc1ccccn1 | - | - | - | - | - | . | .
CCCCOC(=O)C1=C(C)NC(=O)NC1c1ccc([N+](=O)[O-])s1 (stereo not given) | - | + | - | - | - | - | -
Cc1ccc(S(=O)(=O)c2nc(S(=O)(=O)c3ccccc3)sc2N2CCN(C)CC2)cc1 | - | ? | - | - | - | . | .
COc1cc(NC(=O)c2nccnc2N)cc(C(=O)Nc2cccc(C(F)(F)F)c2)c1 | - | - | - | - | - | . | .
COc1ccccc1NC(=S)N1CCCCCC1 | - | - | - | - | - | . | .
O=C(CN1CCN(Cc2ccccc2)CC1)NNC(=O)c1ccccc1 | - | - | - | - | - | - | -
Cc1ccc(-c2cc(C(F)(F)F)c(C#N)c(SCCC#N)n2)o1 | - | - | - | - | - | - | -
C=CCOc1ccc(/C=C2\SC(N3CCCCC3)=NC2=O)cc1 | - | - | - | - | - | . | .
COc1ccc(C(=O)Cn2cc[n+](C)c2)cc1 | - | + | - | - | - | - | -
CCCCCCCC(=O)Nc1cc(C(=O)NCCC)ccc1N1CCC2(CC1)CC(c1cccc(Br)c1)=NO2 | - | - | - | - | - | . | .
COc1cc2[nH]c(C)c(-c3ccccc3)c(=O)c2cc1Cl | . | - | - | - | - | . | .
COc1ccc(/C=C2\C(=O)NCC(=O)N2Cc2ccccc2)cc1 | - | + | - | - | - | - | -
CC1=CCC(C(=O)O)C(C(=O)Nc2ccc(-c3nc4ccc(C)cc4s3)cc2)C1 (stereo not given) | - | - | - | - | - | . | .
CCOc1ccc(C2CC=C(C(C)=O)CN2S(=O)(=O)c2ccc(C)cc2)cc1 (stereo not given) | . | - | - | - | - | . | .
COc1ccc(NC(=S)N2CCC3CC2c2c(Cl)cccc23)c(OC)c1 (stereo not given) | - | + | - | - | - | + | -
O=S(=O)(c1ccccc1)N1CCC2(CC1)OCCO2 | - | - | - | - | - | . | .
SMILES | CRFBP-R2 block | Myeloid diff MLP | NRP1-CendR mod | FAS TE block | NadD inh | Myeloid diff | GFP autofluor
COC(=O)c1cccc(NC(=O)CCN2C(=O)C3CC=CCC3C2=O)c1 (stereo not given) | - | - | - | - | - | . | .
COc1ccc(C2CC(C(F)(F)F)n3nc(C(=O)O)c(Cl)c3N2)cc1OC (stereo not given) | - | - | 35 | - | - | - | -
O=C(NNC1=Nc2cccc3cccc1c23)c1ccc(Br)cc1 | - | + | - | - | - | - | 12
Cc1ccc(Nc2nnc(SCC(=O)NC3CCS(=O)(=O)C3)s2)c(C)c1 (stereo not given) | - | - | - | - | - | - | 5.9
CC(OC(=O)c1ccc([N+](=O)[O-])s1)C(=O)NC1CCCCC1C (stereo not given) | - | - | - | - | - | . | .
CC(C)(C)c1nnc(NC(=O)c2cc(-c3ccccc3)nc3ccccc23)s1 | - | - | - | - | - | . | .
COc1ccc(-c2nc3ccc(C)cn3c2CC(C)(C)C)cc1OC | . | - | - | - | - | . | .
CCn1nc(C(=O)OCC(=O)NCC(C)C)c2ccccc2c1=O | - | - | - | - | - | . | .
COC(=O)CCCc1nc2ccccc2s1 | - | - | - | - | - | . | .
O=C1c2cccnc2C(Nc2ccccc2)N1Cc1ccco1 (stereo not given) | - | - | - | - | - | - | -
COCCCNC(=O)C1CCC(=O)N(c2ccc3c(c2)OCO3)C1c1ccc(OC)cc1 (stereo not given) | - | - | - | - | - | - | -
COc1ccc(NC(=O)c2cccnc2)cc1 | - | - | - | - | - | . | .
CCCn1c(SC(C)C(=O)NC2CC2)nnc1-c1ccncc1 (stereo not given) | - | - | - | - | - | . | .
CCc1cccc(CC)c1NC(=O)NC1CCCCC1 | - | + | - | - | - | - | -
COc1cccc(-c2n[nH]c(=S)n2Cc2ccco2)c1 | - | - | - | - | - | . | .
FC(F)(F)c1cccc(NC(=S)N(CCCN2CCCC2)Cc2cccn2Cc2ccc(Cl)cc2)c1 | - | + | - | - | - | - | 41
CCC(=O)N1CCCC1(C)C(=O)Nc1cc(OC)ccc1OC (stereo not given) | . | - | - | - | - | . | .
OCC[C@H]1NCc2cc(CO)cc(-c3ccccc3)c21 | - | - | - | - | - | - | -
NC1=NC2(CCCCC2)N(c2ccc(F)cc2)C(N)=N1 | - | - | - | - | - | . | .
COc1ccccc1NS(=O)(=O)c1cc(NC(=O)c2sccc2C)ccc1N1CCOCC1 | - | - | - | - | - | . | .
C=CCC[C@@H](CCCCC)OC(=O)/C=C/[C@H](O)[C@@H](O)C[C@H](O)CC=C | . | + | - | - | - | - | -
O=C(NCC1CCN(Cc2ccc(Cl)cc2)CC1)C1CCCN(c2ncnc3c2nc2n3CCCCC2)C1 (stereo not given) | - | - | - | - | - | . | .
CC1(Cc2ccc3c(c2)OCO3)C(=O)Nc2c(Cl)ccc(Cl)c21 (stereo not given) | . | - | - | - | - | . | .
CCC(O)(CC)C(=O)N/N=C/c1cc(Br)cc(Br)c1O | - | - | - | - | - | . | .
Cc1cc(C)c(S(=O)(=O)NC2CC(C)(C)NC(C)(C)C2)cc1Br | - | - | - | - | - | . | .
Cc1cc(S(=O)(=O)N(Cc2ccccc2F)C2CC2)ccc1-n1cnnn1 | - | - | - | - | - | - | -
COc1cccc(OC(C)c2ccnc3nc(/N=C/N(C)C)nn23)c1 (stereo not given) | - | - | - | - | - | - | -
S=C(NNC(=S)Nc1ccccc1)Nc1ccccc1 | - | - | - | - | - | . | .
